Results: PubChem BioAssay (Tox21)
Records with an inconclusive call do not appear. Activity calls are given as the source filed them. Unless noted, calls follow the shape of the dose curve; as a rule, active = well fitted curve in the direction sought with a large enough effect in the repeat runs; inconclusive = weak or mixed curves; inactive = no such curve, though single readings can be large; an effect the other way counts as inactive or inconclusive.

Key:
[1] = qHTS assay to identify small molecule agonists of the vitamin D receptor (VDR) signaling pathway - cell viability counter screen (AID 743224); also: series mostly up to about 63 µM; nearly all actives have a fitted effect of over 50% in size
Summary of the method: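 Viability is measured in the same wells as the VDR-bla reporter assay: after 16 h compound treatment and 2 h substrate loading, CellTiter-Glo is added and luminescence read 30 min later.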

[2] = qHTS assay to identify small molecule antagonists of the vitamin D receptor (VDR) signaling pathway - cell viability counter screen (AID 743225); also: nearly all actives have a fitted effect of over 50% in size
Summary of the method: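 Cytotoxicity toward the VDR-bla HEK 293T line was scored by ATP-based CellTiter-Glo luminescence, read in the wells already used for the beta-lactamase readout after 16 h compound treatment under 3 nM 1-alpha,25-dihydroxyvitamin D3 stimulation.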

[3] = qHTS assay to identify small molecule agonists of the NFkB signaling pathway - cell viability counter screen (AID 1159515; calls by dose curve; also: series mostly up to about 61 µM; nearly all actives have a fitted effect of over 55% in size)
Summary of the method: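 Multiplexed viability readout: after the 5 hr compound exposure and 1.5 hr FRET substrate step, CellTiter-Glo reagent went into the same NFkB-bla ME-180 wells; ATP luminescence was measured after 30 min at room temperature.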

[4] = qHTS assay to identify small molecule agonists of the endoplasmic reticulum stress response signaling pathway (AID 1159516; active = well fitted activation curve with a large enough effect in the signal ratio in the repeat runs, not every such curve was filed as active; the % refers to the signal ratio)
Summary of the method: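 Tox21 10K library screened in quantitative HTS format on ESRE-bla HeLa cells, a beta-lactamase reporter under ER stress response element control; 5 hr treatment, FRET read.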

[5] = qHTS assay to identify small molecule agonists of the endoplasmic reticulum stress response signaling pathway - cell viability counter screen (AID 1159517; calls by dose curve; also: series mostly up to about 61 µM; nearly all actives have a fitted effect of over 50% in size)
Summary of the method: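 HeLa cells carrying an ESRE-driven beta-lactamase reporter receive compound for 5 hr at 37 C. Cell viability is then gauged with CellTiter-Glo by luminescence, 30 min at room temperature.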

[6] = target: Nuclear receptor ROR-gamma (Homo sapiens) (UniProt P51449); experiment: qHTS assay to identify small molecule antagonists of the retinoid-related orphan receptor gamma (ROR-gamma) signaling pathway (AID 1159521;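 also: CHO cells with doxycycline inducible ROR-gamma driving an RORE luciferase reporter; top concentration of the series differs between compounds; nearly all actives have a fitted effect of over 50% in size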)
Summary of the method: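 Readout: ONE-Glo luciferase luminescence, 30 min at room temperature. System: Tet-on RORγ CHO, RORE-LUC. Sequence: compound 2 h, doxycycline 1 uM final, 16 h at 37 C.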

[7] = qHTS assay to identify small molecule agonists of the AP-1 signaling pathway - cell viability counter screen (AID 1159525; calls by dose curve; also: nearly all actives have a fitted effect of over 55% in size)
Summary of the method: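 Luminescent ATP readout (Cell Titer Glo, 30 min RT), normalised to DMSO and tetra n-octyl ammonium bromide controls. Cells were ME-180 AP-1-bla in 0.5% dialyzed FBS Opti-MEM, with a 5 h, 37 °C compound exposure.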

[8] = qHTS assay to identify small molecule agonists of the AP-1 signaling pathway (AID 1159526; calls by dose curve)
[9] = target: Retinoic acid receptor RXR-alpha (Homo sapiens) (UniProt P19793); experiment: qHTS assay to identify small molecule agonists of the RXR signaling pathway (AID 1159527; calls by dose curve; also: nearly all actives have a fitted effect of over 35% in size)
Summary of the method: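 Reporter activation is measured as beta-lactamase activity via FRET substrate cleavage (emission 460/530 nm) in HEK 293T cells expressing an RXR-alpha-driven bla construct, following 16 hr compound exposure at 37 C.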

[10] = qHTS assay to identify small molecule agonists of the RXR signaling pathway - cell viability counter screen (AID 1159529)
Summary of the method: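 Tox21 10K compounds were tested for cytotoxicity against GeneBLAzer RXR-alpha HEK 293T cells grown in 2% charcoal-stripped FBS. Exposure lasted 16 hr at 37 C, 5% CO2; viability read by CellTiter-Glo luminescence.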

[11] = qHTS assay to identify small molecule antagonists of the retinoid acid receptor (RAR) signaling pathway - cell viability counter screen (AID 1159551); also: nearly all actives have a fitted effect of over 35% in size
Summary of the method: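 Cytotoxicity counter screen in C3RL4 cells: 6 h compound exposure with 1 uM retinol (final), viability from cellular ATP by luminescence.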

[12] = qHTS assay to identify small molecule agonists of the retinoic acid receptor (RAR) signaling pathway (AID 1159553)
Summary of the method: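 Agonist activity was scored in C3RL4 cells bearing a retinoic acid response element luciferase construct. Cells were treated with compounds for 6 hr at 37 C, and luciferase signal was measured as luminescence.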

[13] = qHTS assay to identify small molecule antagonists of the estrogen related receptor (ERR) signaling pathway - cell viability counter screen (AID 1224818);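 also: series mostly up to about 46 µM; viability measured after 17.5 h of compound exposure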
Summary of the method: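 Cells carrying the ERR pathway reporter were seeded and incubated for 6 hours before compound addition. After a 17.5-hour exposure at 37 C, live-cell protease activity was measured by CellTiter-Fluor fluorescence following 30 minutes of incubation.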

[14] = qHTS assay to identify small molecule antagonists of the estrogen related receptor signaling pathway with the pleiotropic PPARgamma coactivator (PGC) cell viability counter screen (AID 1224822;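 also: series mostly up to about 46 µM; viability read after 17.5 h compound exposure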)
Summary of the method: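 Seed PGC/ERR cells (2,000/well); incubate 6 h at 37 C/5% CO2; pin-transfer compounds in DMSO; incubate 17.5 h at 37 C; add CellTiter-Fluor; after 30 min read fluorescence.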

[15] = qHTS assay to identify small molecule antagonists of the retinoid-related orphan receptor gamma (ROR-gamma) signaling pathway - cell viability counter screen (AID 1159520); also: nearly all actives have a fitted effect of over 50% in size
Summary of the method: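 Cytotoxicity was read from cellular ATP (CellTiter-Glo luminescence) after 16 hr at 37 C with 1 uM doxycycline induction. The inducer was added 2 hr after compound transfer to Tet-on ROR gamma CHO cells.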

[16] = qHTS assay to identify small molecule antagonists of the retinoic acid receptor (RAR) signaling pathway (AID 1159552; also: nearly all actives have a fitted effect of over 50% in size)
Summary of the method: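 Overnight-plated C3RL4 reporter cells get compound, then retinol to 1 uM final; plates sit 6 hr at 37 C, 5% CO2. A luciferase reagent is added and light output recorded after 30 min at room temperature.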

Measured: Potency

Retinoic acid receptor RXR-alpha (Homo sapiens), sequence (P19793 whole entry, looked up): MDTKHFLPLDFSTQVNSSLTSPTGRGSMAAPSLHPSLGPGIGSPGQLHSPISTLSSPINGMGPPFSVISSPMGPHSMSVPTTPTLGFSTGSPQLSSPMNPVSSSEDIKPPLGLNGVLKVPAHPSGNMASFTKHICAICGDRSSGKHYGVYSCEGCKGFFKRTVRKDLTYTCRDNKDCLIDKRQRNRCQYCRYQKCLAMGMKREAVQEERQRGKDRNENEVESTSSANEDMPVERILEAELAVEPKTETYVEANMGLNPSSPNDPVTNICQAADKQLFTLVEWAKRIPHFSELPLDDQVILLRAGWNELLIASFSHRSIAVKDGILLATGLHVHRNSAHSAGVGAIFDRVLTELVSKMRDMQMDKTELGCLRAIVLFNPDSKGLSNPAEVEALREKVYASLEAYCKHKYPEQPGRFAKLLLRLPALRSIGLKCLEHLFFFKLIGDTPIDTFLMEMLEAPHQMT

CCCCCCCCCCCCSC
not listed: [12] | [13] | [14] | [15] | [16]
inactive: all other assays above

CN(C)CCCN(C)CCCN(C)C
not listed: [9] | [12] | [13] | [14] | [15] | [16]
inactive: all other assays above

C=CC(=O)OCCCl
not listed: [2] | [13] | [14] | [15] | [16]
inactive: all other assays above

CO[C@@]1(NC(=O)CSC[C@@H](N)C(=O)O)C(=O)N2C(C(=O)O)=C(CSc3nnnn3C)CS[C@@H]21
not listed: [9] | [12] | [13] | [14] | [15] | [16]
inactive: all other assays above

C[N+](C)(C)CCCCCCCCCC[N+](C)(C)C
not listed: [15] | [16]
inactive: all other assays above

C=CCCCCCCCCC(=O)OCC
not listed: [12] | [13] | [14] | [15] | [16]
inactive: all other assays above

C[C@H]1[C@H](NC(=O)/C(=N/OC(C)(C)C(=O)O)c2csc(N)n2)C(=O)N1S(=O)(=O)O (stereo in doubt)
not listed: [1] | [2] | [4] | [13] | [14]
inactive: all other assays above

O=C(O)CNC(=O)c1ccc(CO)o1
not listed: [7] | [9] | [12] | [13] | [14] | [16]
inactive: all other assays above

NS(=O)(=O)Cc1noc2ccccc12
not listed: [12] | [13] | [14] | [15] | [16]
inactive: all other assays above

CC(=O)C1CCCCC1=O (stereo unspecified)
not listed: [2] | [12] | [13] | [14] | [15] | [16]
inactive: all other assays above

C=C(C)C(=O)OCC(O)CO (stereo unspecified)
not listed: [12] | [13] | [14] | [15] | [16]
inactive: all other assays above

COCCOCC(OC)OC
not listed: [12] | [13] | [14] | [15] | [16]
inactive: all other assays above

CCCc1ncc(C[n+]2ccccc2C)c(N)n1
not listed: [12] | [13] | [14] | [15] | [16]
inactive: all other assays above

O=C(O)CC(C(=O)O)S(=O)(=O)O (stereo unspecified)
inactive: [2] | [3] | [4] | [5] | [15] | [6] | [8] | [10] | [11]

O=CN(CCO)CCO
inactive: [1] | [3] | [4] | [5] | [6] | [7] | [8] | [10] | [11]

O=[N+]([O-])c1ccc(/C=N\O)o1
not listed: [12] | [13] | [14] | [15] | [16]
inactive: all other assays above

O=S(=O)(O)c1cc(O)c(O)c(S(=O)(=O)O)c1
not listed: [2] | [12] | [13] | [14] | [15] | [16]
inactive: all other assays above

CC(C)C(=O)OC(=O)C(C)C
not listed: [9] | [12] | [13] | [14] | [15] | [16]
inactive: all other assays above

C[C@H]1C[C@H]2[C@@H]3CCC4=CC(=O)C=C[C@]4(C)[C@H]3C(=O)C[C@]2(C)[C@@]1(O)C(=O)CO
not listed: [7] | [9] | [12] | [13] | [14] | [16]
inactive: all other assays above
